Screens as filed in PubChem.
Rows were chosen to be rich in hits. Some 3.4% of all compounds tested hit in one or more screens of this group.
eIF4E 4G PPI = inhibitors of eIF4E and eIF4G interaction in translation initiation; AID 782; inhibition, % at 21.7 µM; P63073+Q04637; TR-FRET eIF4E-eIF4GI(517-606) binding, 2 h; 220,000 tested, 0.37% active
p47phox inh = p47phox (human) inhibition. inhibition, % at 24.7 µM. P14598. 220,000 tested, 0.53% active. AID 1274. p47phox/p22phox peptide binding, fluorescence polarization, 2 h
Target sequence (P14598 whole entry, looked up): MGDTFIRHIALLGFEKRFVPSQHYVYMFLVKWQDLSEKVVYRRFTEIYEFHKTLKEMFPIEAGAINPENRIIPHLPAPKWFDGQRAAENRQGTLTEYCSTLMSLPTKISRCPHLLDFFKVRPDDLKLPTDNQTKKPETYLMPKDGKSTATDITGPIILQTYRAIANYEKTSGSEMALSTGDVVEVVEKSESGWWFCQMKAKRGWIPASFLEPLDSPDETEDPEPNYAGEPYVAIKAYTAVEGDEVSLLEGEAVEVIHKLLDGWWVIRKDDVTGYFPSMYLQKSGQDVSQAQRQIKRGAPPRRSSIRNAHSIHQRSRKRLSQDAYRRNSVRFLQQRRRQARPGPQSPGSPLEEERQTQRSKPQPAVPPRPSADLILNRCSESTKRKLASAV
Mcl-1 Bim block = disrupts Bim peptide binding to human Mcl-1; Q07820; Bead-based flow cytometry, Bim peptide-Mcl-1 binding; inhibition, % at 10 µM; 190,000 tested, 0.1% active; in the data active = inhibition above about 40%
Mcl1-Bid inh = disrupts binding of human Mcl-1 to Bid peptide | Q07820 | TR-FRET Mcl-1/Bid-Dy647 peptide binding, 1536-well | inhibition, % at 21.7 µM | 220,000 tested, 0.97% active | AID 1021;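 active = compounds that cut the binding signal by more than half at the single screening dose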;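 note: His-tagged Mcl-1 with europium anti-His antibody binding Bid BH3 peptide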
14-3-3 Bad PPI = disrupts binding of bovine 14-3-3 zeta to phospho-Bad peptide; AID 781; 220,000 tested, 0.71% active; TR-FRET 14-3-3zeta/Dy647-pBad peptide displacement, 1 h; inhibition, % at 21.7 µM; P63103;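 active = inhibition above about 70%, limit read from the data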
Target sequence (P63103 whole entry, looked up): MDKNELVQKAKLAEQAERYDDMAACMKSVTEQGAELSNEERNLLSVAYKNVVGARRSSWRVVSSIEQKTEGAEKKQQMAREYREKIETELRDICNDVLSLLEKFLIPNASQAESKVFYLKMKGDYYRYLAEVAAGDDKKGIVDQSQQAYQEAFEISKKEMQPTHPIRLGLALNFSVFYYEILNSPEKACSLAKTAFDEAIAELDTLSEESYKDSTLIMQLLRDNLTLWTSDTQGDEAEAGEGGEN
Mcl1 Noxa PPI = disrupts binding of human Mcl-1 to Noxa peptide. TR-FRET Mcl-1/Noxa peptide binding, 2 h. inhibition, % at 21.7 µM. 220,000 tested, 1.5% active. AID 1022;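 active = compounds that cut the protein-peptide binding signal by more than 50% relative to plate controls in a single-dose test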;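 note: His-tagged Mcl-1 with rhodamine Noxa BH3 peptide and terbium anti-His antibody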
Numbers stand for hits; [ ] = dose if it differs, or a comment.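 Rule for the calls, unless noted: active = inhibition above about 30% (limit read from the data); inactive = the rest.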

What do the screens show for `O=C(CSc1nnc2scc(-c3ccccc3)n12)Nc1nsc(-c2ccccc2)n1`?
eIF4E 4G PPI: inactive; p47phox inh: 45; Mcl-1 Bim block: inactive; Mcl1-Bid inh: inactive; 14-3-3 Bad PPI: inactive; Mcl1 Noxa PPI: inactive

What do the screens show for `CNC(=S)Nc1ccc(C)c(NC(=S)NC)c1`?
eIF4E 4G PPI: inactive; p47phox inh: inactive; Mcl-1 Bim block: inactive; Mcl1-Bid inh: inactive; 14-3-3 Bad PPI: inactive; Mcl1 Noxa PPI: 58

Results for Cc1ccccc1OCc1csc(N)n1 ?
eIF4E 4G PPI: inactive; p47phox inh: inactive; Mcl-1 Bim block: inactive; Mcl1-Bid inh: inactive; 14-3-3 Bad PPI: inactive; Mcl1 Noxa PPI: inactive

What do the screens show for `CC(C)C(OC(=O)c1cccs1)C(=O)NCc1ccc2c(c1)OCO2` (stereo not given)?
eIF4E 4G PPI: inactive; p47phox inh: inactive; Mcl-1 Bim block: inactive; Mcl1-Bid inh: inactive; 14-3-3 Bad PPI: inactive; Mcl1 Noxa PPI: inactive

What do the screens show for `Clc1ccc(OCCCn2cncn2)cc1Cl`?
eIF4E 4G PPI: 93[fluorescence artefact?]; p47phox inh: inactive; Mcl-1 Bim block: inactive; Mcl1-Bid inh: 56; 14-3-3 Bad PPI: 86; Mcl1 Noxa PPI: inactive

Results for COC(=O)c1ccc(CSc2ncnc3sc(C)c(C)c23)o1 ?
eIF4E 4G PPI: inactive; p47phox inh: inactive; Mcl-1 Bim block: inactive; Mcl1-Bid inh: 59; 14-3-3 Bad PPI: inactive; Mcl1 Noxa PPI: inactive

Results for CN(C)CC(C(=O)c1ccccc1)c1ccccc1 (stereo not given) ?
eIF4E 4G PPI: inactive; p47phox inh: inactive; Mcl-1 Bim block: inactive; Mcl1-Bid inh: inactive; 14-3-3 Bad PPI: inactive; Mcl1 Noxa PPI: inactive

What do the screens show for `CC(=O)SC(C[N+](=O)[O-])c1cn(C(C)=O)c2ccccc12` (stereo not given)?
eIF4E 4G PPI: inactive; p47phox inh: inactive; Mcl-1 Bim block: inactive; Mcl1-Bid inh: inactive; 14-3-3 Bad PPI: inactive; Mcl1 Noxa PPI: 59

What do the screens show for `O=c1ccc(Cl)n[nH]1`?
eIF4E 4G PPI: inactive; p47phox inh: inactive; Mcl1-Bid inh: inactive; 14-3-3 Bad PPI: inactive; Mcl1 Noxa PPI: inactive

What do the screens show for `COc1ccc(O)c(C(=O)c2cc(SCC(=O)O)c3nc4sc5c(c4c(=O)n3c2)CCCC5)c1`?
eIF4E 4G PPI: 39; p47phox inh: inactive; Mcl1-Bid inh: inactive; 14-3-3 Bad PPI: inactive; Mcl1 Noxa PPI: 108

How did Cc1oc(-c2cccs2)nc1CN1CCC(c2ccccc2)CC1 do in these assays?
eIF4E 4G PPI: inactive; p47phox inh: inactive; Mcl-1 Bim block: inactive; Mcl1-Bid inh: inactive; 14-3-3 Bad PPI: inactive; Mcl1 Noxa PPI: inactive

Results for Cc1cccc(N2CCN(Cc3cn(C)nc3-c3ccccc3F)CC2)n1 ?
eIF4E 4G PPI: inactive; p47phox inh: inactive; Mcl-1 Bim block: inactive; Mcl1-Bid inh: inactive; 14-3-3 Bad PPI: inactive; Mcl1 Noxa PPI: inactive

How did COc1ccccc1N1C(=N)S/C(=C\c2ccc(-c3ccccc3C(=O)O)o2)C1=O do in these assays?
eIF4E 4G PPI: inactive; p47phox inh: inactive; Mcl-1 Bim block: inactive; Mcl1-Bid inh: inactive; 14-3-3 Bad PPI: inactive; Mcl1 Noxa PPI: 53

Results for CC(=O)Cc1cc(O)c2ccccc2c1OC(=O)c1ccc(Br)cc1 ?
eIF4E 4G PPI: inactive; p47phox inh: inactive; Mcl1-Bid inh: 96; 14-3-3 Bad PPI: inactive; Mcl1 Noxa PPI: inactive

What do the screens show for `CCOc1cc(/C=C(\C#N)c2[nH]nc(N)c2C#N)ccc1O`?
eIF4E 4G PPI: inactive; p47phox inh: inactive; Mcl-1 Bim block: inactive; Mcl1-Bid inh: inactive; 14-3-3 Bad PPI: inactive; Mcl1 Noxa PPI: 78

How did O=C(Oc1ccc(=O)n(-c2ccccc2)n1)c1ccc(Cl)cc1 do in these assays?
eIF4E 4G PPI: inactive; p47phox inh: inactive; Mcl-1 Bim block: inactive; Mcl1-Bid inh: inactive; 14-3-3 Bad PPI: inactive; Mcl1 Noxa PPI: inactive

How did CC(CCc1ccccc1)NC(=O)CN1CCN(c2ccc(O)cc2)CC1 (stereo not given) do in these assays?
eIF4E 4G PPI: inactive; p47phox inh: inactive; Mcl-1 Bim block: inactive; Mcl1-Bid inh: inactive; 14-3-3 Bad PPI: inactive; Mcl1 Noxa PPI: inactive

What do the screens show for `N#Cc1c(N)oc(-c2ccco2)c1-c1ccco1`?
eIF4E 4G PPI: inactive; p47phox inh: inactive; Mcl-1 Bim block: inactive; Mcl1-Bid inh: inactive; 14-3-3 Bad PPI: inactive; Mcl1 Noxa PPI: inactive

What do the screens show for `Cc1ccc(C)c(NC(=O)CCC(=O)N/N=C/c2cc([N+](=O)[O-])ccc2O)c1`?
eIF4E 4G PPI: inactive; p47phox inh: inactive; Mcl-1 Bim block: inactive; Mcl1-Bid inh: inactive; 14-3-3 Bad PPI: inactive; Mcl1 Noxa PPI: inactive

What do the screens show for `COc1ccc2c(c1OC)C(=O)OC2`?
eIF4E 4G PPI: inactive; p47phox inh: inactive; Mcl-1 Bim block: inactive; Mcl1-Bid inh: inactive; 14-3-3 Bad PPI: inactive; Mcl1 Noxa PPI: inactive

Results for CCN(C(=O)C1CCCCC1)c1nnc(-c2cccnc2)s1 ?
eIF4E 4G PPI: inactive; p47phox inh: inactive; Mcl-1 Bim block: inactive; Mcl1-Bid inh: inactive; 14-3-3 Bad PPI: 77; Mcl1 Noxa PPI: inactive

What do the screens show for `COc1ccc(C2CC(c3ccc4ccccc4c3OC(C)=O)=NN2C(C)=O)cc1` (stereo not given)?
eIF4E 4G PPI: inactive; p47phox inh: inactive; Mcl1-Bid inh: inactive; 14-3-3 Bad PPI: inactive; Mcl1 Noxa PPI: inactive

How did Cc1cccc(Cn2nc(-n3cccc3)c3c(C)cc(C)nc32)c1 do in these assays?
eIF4E 4G PPI: inactive; p47phox inh: inactive; Mcl-1 Bim block: inactive; Mcl1-Bid inh: inactive; 14-3-3 Bad PPI: inactive; Mcl1 Noxa PPI: inactive

How did CSc1nc(=O)n2cccc(C)c2n1 do in these assays?
eIF4E 4G PPI: inactive; p47phox inh: inactive; Mcl-1 Bim block: inactive; Mcl1-Bid inh: inactive; 14-3-3 Bad PPI: 97[fluorescence artefact?]; Mcl1 Noxa PPI: inactive

Results for COc1ccc(-c2ocnc2C(=O)NCc2nn(-c3ccccc3)nc2C)cc1 ?
eIF4E 4G PPI: inactive; p47phox inh: inactive; Mcl1-Bid inh: inactive; 14-3-3 Bad PPI: inactive; Mcl1 Noxa PPI: inactive

What do the screens show for `CN(C(=O)c1ccc(Cl)cc1)C1=CCCCC1CCC#N` (stereo not given)?
eIF4E 4G PPI: inactive; p47phox inh: inactive; Mcl-1 Bim block: inactive; Mcl1-Bid inh: 65; 14-3-3 Bad PPI: inactive; Mcl1 Noxa PPI: inactive

Results for Cn1c(N)c(C(=O)COC(=O)c2cc(-c3ccccc3)nc3ccccc23)c(=O)n(Cc2ccccc2)c1=O ?
eIF4E 4G PPI: inactive; p47phox inh: inactive; Mcl-1 Bim block: inactive; Mcl1-Bid inh: inactive; 14-3-3 Bad PPI: inactive; Mcl1 Noxa PPI: inactive

Results for O=C(Oc1cccnc1)c1ccco1 ?
eIF4E 4G PPI: inactive; p47phox inh: inactive; Mcl-1 Bim block: inactive; Mcl1-Bid inh: inactive; 14-3-3 Bad PPI: 81.3; Mcl1 Noxa PPI: inactive

How did CCCCN(C(=O)CN1CC(C)OC(C)C1)c1c(N)n(CC(C)C)c(=O)[nH]c1=O (stereo not given) do in these assays?
eIF4E 4G PPI: inactive; p47phox inh: inactive; Mcl-1 Bim block: inactive; Mcl1-Bid inh: inactive; 14-3-3 Bad PPI: inactive; Mcl1 Noxa PPI: inactive
